Screening results (PubChem)
Compounds with a hit are over-represented: about 1.9% of the library has one in this group of screens.
Efa HMGR inh = blocks class II HMG-CoA reductase of Enterococcus faecalis; purified E. faecalis HMGR, NADPH absorbance 340 nm kinetic; inhibition, % at 10 µM; actives 0.41% (n = 190,000);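 active = inhibition above a set limit, the median over all tested compounds plus 3 SD, cut at about 9.5% in these data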;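 note: enzyme runs in reverse so mevalonate oxidation gives rising NADPH absorbance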
14-3-3 Bad inh = disrupts binding of bovine 14-3-3 zeta to phospho-Bad peptide. P63103. TR-FRET 14-3-3zeta/Dy647-pBad peptide displacement, 1 h. inhibition, % at 21.7 µM. actives 0.71% (n = 220,000). AID 781;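 active = inhibition above about 70%, limit read from the data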
NCF1 inh = blocks human p47phox regulatory protein of NADPH oxidases; actives 0.53% (n = 220,000); inhibition, % at 24.7 µM; p47phox/p22phox peptide binding, fluorescence polarization, 2 h; AID 1274;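 active = inhibition above about 30%, limit read from the data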
dFosB act-1 = enhances mouse delta FosB homodimer DNA binding. purified delta FosB, TAMRA-CDK5 oligo fluorescence polarization; percent of positive-control signal above neutral wells. actives 0.99% (n = 340,000). P13346. activation, % at 25 µM;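 active = mean activation above about 17%, with every replicate also reaching it, limit read from the data, passing the limit was not always enough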
Target sequence (P13346 whole entry, looked up): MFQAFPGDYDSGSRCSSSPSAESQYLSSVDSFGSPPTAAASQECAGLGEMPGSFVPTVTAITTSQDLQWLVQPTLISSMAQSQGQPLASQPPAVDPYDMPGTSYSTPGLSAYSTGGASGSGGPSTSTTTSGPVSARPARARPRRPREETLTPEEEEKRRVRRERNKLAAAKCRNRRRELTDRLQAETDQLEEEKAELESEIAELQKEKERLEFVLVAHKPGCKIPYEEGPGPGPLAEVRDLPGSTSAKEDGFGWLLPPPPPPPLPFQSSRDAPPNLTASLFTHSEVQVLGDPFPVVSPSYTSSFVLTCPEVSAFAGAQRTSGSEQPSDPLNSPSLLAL
dFosB act-2 = delta FosB (mouse) homodimer activation. purified delta FosB, TAMRA-CDK5 oligo fluorescence polarization; normalised: neutral wells 0, positive control 100. AID 588690. 2,400 tested, under 10 active. activation, % at 24.9 µM. shares compounds with dFosB act-1;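 active = highest replicate activation at or above 34% and every replicate reaching that threshold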;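 note: higher polarization means more probe DNA bound by delta FosB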
A number is an active result; n = inactive; u = inconclusive; x = no result given.

SMILES	Efa HMGR inh	14-3-3 Bad inh	NCF1 inh	dFosB act-1	dFosB act-2
Cc1cccc(Nc2nnc(SCC(=O)NC3CCCc4ccccc43)s2)c1 (stereo not drawn)	n	n	n	21	n
CC(=O)c1ccc(OCCCC(=O)NCC(c2ccco2)N(C)C)cc1 (stereo not drawn)	n	n	n	n	x
CCNC(=O)c1cc2c(=O)n3cccc(C)c3nc2n(CCc2ccccc2)c1=N	n	n	n	n	x
CCOc1ccccc1-c1nc(-c2ccc(NC(=O)c3ccc(Br)o3)cc2)no1	n	n	n	x	x
Cc1cc(C)cc(Oc2ccccc2/C=N\O)c1	n	n	n	n	x
Cc1c(NC(=O)c2cc(-n3cnnc3)ccc2Cl)cccc1-c1nc2ccccc2s1	n	n	n	31	n
CC1CN(C2=Nc3cccc4cccc2c34)CC(C)O1 (stereo not drawn)	n	n	n	n	x
C#CCOCCOCCOCCNc1nc(N2CCN(C(=O)C([C@@H](C)O)n3cc([C@@H](N)CCCCN)nn3)CC2)nc(N2CCN(C(=O)C([C@@H](C)O)n3cc([C@@H](N)CCCCN)nn3)CC2)n1 (stereo partly drawn)	x	x	x	n	x
Cc1sc(NC(=O)C2C3C=CC(C3)C2C(=O)O)c(C(N)=O)c1-c1ccc(C(C)C)cc1 (stereo not drawn)	n	n	n	n	x
C/C(=N/NC(=O)c1ccc2c(c1)OCO2)c1ccc(NC(=O)c2ccc(F)cc2)cc1	x	x	x	43	n
Cc1[nH]c2ccccc2c1C(=O)CN1C(=O)C(=O)N(C2CCCC2)C1=O	n	n	n	47	n
COc1ccccc1CNC(=O)/C=C/c1cc2c(cc1Br)OCO2	n	n	n	45	n
O=C(Nc1ccccc1C(=O)Nc1ccccc1C(=O)O)c1ccccc1	x	x	x	n	x
C#CCOCCOCCOCCNc1nc(N2CCN(C(=O)[C@H](CCCCN)n3cc([C@@H](N)C(C)CC)nn3)CC2)nc(N2CCN(C(=O)[C@H](CCCCN)n3cc([C@@H](N)CC(C)C)nn3)CC2)n1 (stereo partly drawn)	n	n	x	28	u
CC1CN(C(=O)CSc2nnc(-c3ccncc3)n2-c2ccccc2)CC(C)O1 (stereo not drawn)	n	n	n	n	x
NC(=O)CN1C(=O)C(O)(CC(=O)/C=C\c2ccc3c(c2)OCO3)c2ccccc21 (stereo not drawn)	n	n	n	n	x
CCCN1C(=O)c2cc(C(=O)NC3CCCCCC3)ccc2C1O (stereo not drawn)	n	n	n	n	x
O=C(N/N=C\c1cccc(Cl)c1)c1ccc(Cn2cccn2)o1	n	n	n	n	x
CCOC(=O)N1CCN(C2=Nc3cccc4cccc2c34)CC1	n	n	n	22	n
CN(C)c1cccc(NC(=O)NC2(C)CCS(=O)(=O)C2)c1 (stereo not drawn)	x	x	x	n	x
CC(=O)c1cccc(NC(=O)CC2S/C(=N/N=C/c3ccccc3)NC2=O)c1 (stereo not drawn)	n	n	n	49	n
O=C(Cn1nnc(-c2ccccc2NC(=O)c2ccccc2)n1)Nc1ccc2c(c1)OCCO2	n	n	n	44	n
O=C(Nc1nccs1)c1ccc(-c2cccc([N+](=O)[O-])c2)o1	n	n	n	26.2	n
COc1ccc(NS(=O)(=O)c2ccc(O)c(NC(=O)c3ccc(S(=O)(=O)N4CCCC4)cc3)c2)cc1	x	n	n	20.3	n
C/C=C\C(=O)Nc1cccc(C2=NOC3(C2)C[C@@H](C(N)=O)N(C(=O)CCCCC)C3)c1 (stereo partly drawn)	x	n	n	n	x
SMILES	Efa HMGR inh	14-3-3 Bad inh	NCF1 inh	dFosB act-1	dFosB act-2
COc1ccc(CCN(Cc2cccs2)S(=O)(=O)c2ccc(C(=O)O)cc2)cc1OC	n	n	n	n	x
CCc1cccc(NC(=O)C2CCCN(c3cnccn3)C2)c1 (stereo not drawn)	x	x	x	n	x
COC(=O)c1cccc(NC(=O)NC(=O)c2ccc(Cl)cc2)c1	x	n	n	41.1	n
N#Cc1ccc(C(=O)NC(=S)NC2CCCCC2)cc1	x	x	x	n	x
COc1ccccc1C1CCN(Cc2ccc3ccccc3c2)CC1	x	x	x	21	n
COc1ccc(-c2nnn(CC(=O)NCc3ccc4c(c3)OCO4)n2)cc1OC	n	n	33.7	29.0	n
Cn1cccc1C(=O)OCc1nc2ccccc2c(=O)[nH]1	x	x	x	n	x
CS(=O)(=O)N(Cc1ccc(Cl)cc1)c1ccc(C(=O)N/N=C/c2cc3ccccc3nc2Cl)cc1	n	n	n	40.5	n
O=C(COC(=O)c1ccc2ncsc2c1)Nc1cc(Cl)ccc1F	x	x	x	n	x
Cc1ccc2[nH]c3c(NCCN4CCOCC4)ncnc3c2c1	n	n	n	n	x
Cc1ccccc1-n1nnnc1SCC(=O)c1c(N)n(C)c(=O)n(C)c1=O	x	n	n	23.1	n
C=C(C)C(=O)Nc1cccc(C2=NOC3(C2)C[C@@H](C(N)=O)N(C(=O)c2ccc(Cl)cc2)C3)c1 (stereo partly drawn)	x	n	n	x	x
Cc1cccc(NC(=O)Cn2nnc(C(=O)NCc3cccs3)c2N)c1C	n	n	n	42	n
Cn1c(COc2ccccc2)nnc1SCC(=O)NNC(=O)C1CCCCC1	n	n	n	n	x
O=C(N/N=C/c1cccnc1)c1ccc(NC(=O)c2ccc(Cl)cc2)cc1	x	x	x	42	n
